Assay outcomes (PubChem)
Shown are actives, neighbours in structure and some others; about 2.4% of the full set was active somewhere.
D2 ag-1 – D2 dopamine receptor (human) agonism; HEK293 T-REx D2 cells, calcium flux agonist mode; activation, % at 2 µM; actives 0.53% (n = 340,000); AID 485358; P14416;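 active means activation over 3 SD above normal in the single-dose calcium agonist read, cut at about 30% in these data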; further: 0% is about no effect
Target sequence (P14416 whole entry, looked up): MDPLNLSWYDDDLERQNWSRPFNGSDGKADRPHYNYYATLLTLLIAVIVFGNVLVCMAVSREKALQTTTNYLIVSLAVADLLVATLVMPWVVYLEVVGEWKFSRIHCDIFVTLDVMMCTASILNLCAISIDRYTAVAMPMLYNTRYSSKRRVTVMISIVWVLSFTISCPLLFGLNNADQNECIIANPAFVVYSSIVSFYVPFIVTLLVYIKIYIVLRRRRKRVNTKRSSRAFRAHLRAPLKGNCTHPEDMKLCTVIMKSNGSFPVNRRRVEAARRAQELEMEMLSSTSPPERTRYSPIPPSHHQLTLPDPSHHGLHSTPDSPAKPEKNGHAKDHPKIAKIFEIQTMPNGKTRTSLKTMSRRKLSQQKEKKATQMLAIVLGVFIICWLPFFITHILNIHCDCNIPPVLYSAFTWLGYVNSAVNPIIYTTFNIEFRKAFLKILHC
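Agonism scored from kinetic calcium signal (1 read/sec, 180 s) following compound pin transfer, after a 10 s baseline. Cells: HEK293 Trex line expressing inducible D2 receptor coupled to calcium, dye-loaded after overnight culture at 30 C.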
D2 antagonist – antagonists of human D2 dopamine receptor; actives 2% (n = 340,000); HEK293 TREx D2 cells, calcium flux, dopamine EC80; inhibition, % at 10 µM; AID 485344; in the data active means inhibition above about 30%; inactive means below that, where a call was filed; further: 0% is about no effect
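Inhibition of EC80 dopamine-driven calcium flux, recorded kinetically, defines activity here; cells are a tetracycline-induced HEK293 T-REx line expressing force-coupled D2.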
D2 PAM-1 – positively modulates the human D2 dopamine receptor allosterically | P14416 | HEK293 T-REx D2, calcium flux, EC20 dopamine potentiation | potentiation, % at 10 µM | actives 0.34% (n = 340,000) | AID 485347;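 active means potentiation over 3 SD above the plate norm, cut at about 30% in these data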; further: 0% is about no effect
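Using a no-wash calcium dye in inducible, force-coupled HEK293 Trex cells expressing D2, we tracked fluorescence each second for 180 s after compound, then for 180 s after EC20 dopamine to detect augmented signalling.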
D2 ag-2 – activates the human D2 dopamine receptor | P14416 | DiscoveRx PathHunter D2 beta-arrestin, luminescence, 90 min; 100% = 57 uM dopamine signal | activation, % (no concentration beside the values) | actives 0.084% (n = 360,000); in the data active means activation above about 40%
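Agonist mode: compounds alone added to overnight-plated D2 PathHunter cells for 90 min at 37 C, with 57 uM final dopamine (EC100) defining full response. Beta-arrestin recruitment detected by chemiluminescent reagent, read after 1 h at ambient temperature.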
D2 PAM-2 – human D2 receptor positive allosteric modulation; DiscoveRx D2 beta-arrestin cells, luminescence, 90 min; 100% = 57 uM dopamine signal; potentiation, % (test concentration not listed); P14416; AID 624464; actives 0.23% (n = 360,000); in the data active means potentiation above about 50%
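PathHunter D2 cells, attached overnight at 37 deg C, received compound in DMSO plus dopamine at EC20 (50 nM final) for 90 min at 37 deg C. Beta-arrestin recruitment was read as luminescence after 1 h with detection reagent at ambient temperature.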
The depositor's hits bear a star; ? = inconclusive; . = not tested or not shown; ! = not active in a repeat.

SMILES	D2 ag-1	D2 antagonist	D2 PAM-1	D2 ag-2	D2 PAM-2
COc1ccccc1N1CCN(C2CCN(C(=O)COc3cccc(C)c3)CC2)CC1	0.1	69.4*	-12.6	-0.2	-39.9
Cc1cc(C)cc(OC(=O)N2CCOCC2)c1	-0.2	37.8*	8.9	-2.7	11.4
CCOC(=O)Cc1csc(NC(=O)c2ccc3ccccc3n2)n1	.	.	3.1	1.7	-3.2
O=C(c1cc(-c2ccccc2Cl)on1)N1CCN(C(=O)c2ccco2)CC1	-0.1	3.7	-0.6	-2.1	-17.7
CCCn1c(=O)c(C(=O)OCC)c(O)c2cc(Br)ccc21	-0.8	9.0	2.3	-2.5	-3.5
COc1ccc(C(C)C)cc1S(=O)(=O)Nc1ccncc1	0.0	-4.8	.	3.6	-14.9
COc1cc(-c2noc(C)c2C(=O)NCCc2c[nH]c3ccccc23)cc(OC)c1OC	0.4	1.5	-10.6	-1.3	-10.2
O=C(CN1C(=O)CSc2cc(S(=O)(=O)N3CCCCCC3)ccc21)NCCc1ccccc1	-0.5	-16.2	3.6	-1.0	-25.8
O=C(C1CCN(Cc2cccs2)CC1)N1CCN(Cc2ccc3c(c2)OCO3)CC1	0.6	-3.4	.	-1.4	-16.4
CCOc1ccc(NC(=O)C2CCC(CNS(=O)(=O)c3ccc4c(c3)CCCC(=O)N4)CC2)cc1 (configuration not stated)	0.4	.	11.8	.	.
Oc1ccc2ccccc2c1C=NC12CN3CCN(CN(C3)C1)C2	.	.	.	11.5	102.5*
Cc1ccc(CN2CCC(c3cc(-c4cccs4)n[nH]3)CC2)cc1	1.1	69.9*	-21.0	1.3	-18.1
Oc1cc2c(cc1CN1CCN(c3cccc(C(F)(F)F)c3)CC1)CCC2	-1.0	56.4*	-21.7	-0.3	-38.3
Cc1ccccc1C(=O)N1CCC(C(=O)N2CCN(Cc3ccc4c(c3)OCO4)CC2)CC1	.	.	.	1.1	-0.3
COc1ccccc1CCNS(=O)(=O)c1cn(C)c(=O)n(C)c1=O	0.4	-13.4	-4.8	-7.3	-7.6
CCN(CC)S(=O)(=O)c1ccc(C(=O)OCCN2C(=O)c3cccc4c(N5CCOCC5)ccc(c34)C2=O)cc1	3.8	6.3	5.5	-5.3	-3.0
CC(=O)Nc1ccc2c(c1)nc(CCNC(=O)c1ccccc1)n2C	-0.4	-2.1	11.5	-1.4	-0.7
O=C1NCCN1C(=O)c1ccccc1F	0.4	-5.3	2.9	-3.3	-18.9
COC(=O)[C@H]1[C@H]2C[C@H]3c4[nH]c5ccccc5c4CCN3C[C@H]2CC[C@@H]1O	-1.0	86.8*	-22.9	4.1	-23.2
COCCCNC(=O)Cn1ncc2ccsc2c1=O	0.1	30.4*	-0.2	-3.0	0.2
O=C(Nc1ccc(N2CCOCC2)c(Cl)c1)c1ccc2c(c1)OCCO2	2.3	30.5*	19.0	5.5	-4.4
Cc1ccc(S(=O)(=O)N(C)C)cc1NC(=O)C1CCCN(C(=O)c2ccc(Cl)cc2)C1 (configuration not stated)	-0.3	31.2*	-0.9	-3.3	-2.5
COc1ccc(-c2noc(CSc3nnc(-c4ccncc4)n3-c3ccc(C)cc3)n2)cc1	2.9	.	-2.7	.	.
Cn1nccc1C(=O)N1CCc2ccccc21	0.4	35.8*	1.3	-4.7	-3.6
CC(=O)Nc1ccc(NC(=O)Cn2c(CC(=O)N3CCCC3)nc3ccccc32)cc1	0.0	14.7	-5.1	2.4	-9.9
SMILES	D2 ag-1	D2 antagonist	D2 PAM-1	D2 ag-2	D2 PAM-2
Cc1ccc(Cl)cc1NC(=S)N(CCCN1CCN(C)CC1)Cc1ccco1	0.1	71.0*	-27.5	-6.0	-37.3
CC(C)OCCCNC(=O)c1ccc2c(c1)S(=O)(=O)c1ccccc1C2=O	0.0	19.2	3.6	1.4	72.0*
O=c1c2ccc(Cl)cc2[nH]c(=S)n1CCCN1CCOCC1	0.3	33.5*	-19.6	-4.9	-17.9
CCCN1CNc2c(c(=O)[nH]c(=S)n2-c2ccccc2Cl)C1	-0.3	2.6	67.6*	-4.4	2.2
C(=N\Nc1nccc(-c2cccnc2)n1)/c1ccccc1	0.8	11.2	6.1	-6.3	-8.5
CCOc1cc2[nH]c(=O)n(CCCCC(=O)N3CCCCCC3)c(=O)c2cc1OCC	0.8	16.2	36.4*	1.4	-4.5
COc1ccc(S(=O)(=O)N2CCN(C3CCCCCCC3)CC2)cc1	-2.1	34.3*!	-5.7	-1.2	-1.2
CCOC(=O)N/N=C/c1ccc(Oc2ccccc2)cc1	-1.3	11.8	1.0	-1.7	-2.5
COc1ccc(NC(=O)c2cc3cc(C)ccc3n2C)c(OC)c1	0.1	34.4*	0.4	1.3	-5.8
COc1ccccc1CNC(=O)C1CCN(S(=O)(=O)c2c(C)noc2C)CC1	0.3	20.0	-3.6	-3.8	-8.7
O=C(c1ccc(CSc2nc3ccncc3n2Cc2ccccc2F)cc1)N1CCCCC1	0.4	.	-5.3	.	.
CC(=O)N(Cc1c(C#N)c2ccccc2n1C)c1ccccc1	1.3	-13.2	0.0	-4.0	0.1
O=C(O)CSc1c2c(nc3cc(C(=O)NCCN4CCOCC4)ccc13)CCC2	0.4	-0.6	11.2	-5.0	-1.8
COc1ccccc1N1CCN(C(=O)C(=O)c2cn(CC(=O)N3CCCCCC3)c3ccccc23)CC1	-0.4	37.6*	-17.6	4.5	-27.0
COc1cc2cc(C(c3nnnn3C3CCCC3)N3CCc4ccccc43)c(=O)[nH]c2cc1OC (configuration not stated)	0.2	-1.6	4.4	2.3	-4.5
COc1ccc(C(C)C)cc1S(=O)(=O)NCc1ccccn1	0.1	-11.7	6.2	-4.2	-0.3
Cc1cc(F)ccc1S(=O)(=O)N1CCCOC1CNC(=O)C(=O)NCCCN1CCOCC1 (configuration not stated)	31.6*	19.8	-6.6	2.6	-23.4
N/C(=N\OC(=O)c1ccco1)c1ccccc1	0.5	-7.4	7.3	8.6	?
CC1CCN(C(=O)c2ccc(S(=O)(=O)N3CCCCCC3)cc2)CC1	.	.	.	1.5	-3.0
COc1ccc(Br)cc1S(=O)(=O)n1c([N+](=O)[O-])cnc1C	0.7	34.0*	1.8	-2.8	-9.0
O=C(Cc1cccs1)NCCCc1ccccc1	-0.5	69.4*	-12.0	3.1	13.1
Cc1nc(NN)nc(NCc2ccccc2)n1	-0.7	29.2	-6.5	-2.2	0.3
CNC(=O)c1ccccc1NC(=O)c1ccco1	-1.3	-3.0	33.6*	-4.4	8.5
O=C(Cc1cccs1)NCc1ccncc1	-0.6	58.0*	2.6	-4.9	1.3
O=C(CNC(=O)c1ccc(Cl)cc1Cl)NCc1ccccn1	0.0	-1.7	9.2	1.9	-13.5
CCN(CC)c1ccc2c(c1)oc(=O)c1c(Cl)cc(=O)oc12	47.7*	51.4*	-4.5	-5.0	-32.8
O=C(NC1CCCc2ccccc21)C1CCN(S(=O)(=O)N2CCCCCC2)CC1 (configuration not stated)	0.2	-9.7	-8.2	-1.1	-0.5
